Measured values published in PubChem BioAssay (EPA / NIEHS).
Activity calls are given as the source filed them. How the source made its calls: active means hit-call score of the fitted dose curve at least 0.9, where 1 is the maximum; inactive means score below 0.9.

Test: CCTE_Padilla_ZF_Score.Living: CCTE's 144 Hour Post-fertilization zebrafish Assay Score for Viability, Padilla Lab (AID 2284410);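 further: larval death at 6 dpf judged by absent heartbeat or coagulation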
Method in brief: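 Mortality at 6 dpf, judged as absent heartbeat or coagulation by two blinded observers, after sealed static exposure beginning at 6–8 hpf at 26C. Larvae were rinsed free of chemical at 5 dpf, and activity was fitted relative to DMSO.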

| SMILES | outcome |
| --- | --- |
| FC(F)=C(F)OC(F)(F)C(F)(F)C(F)(F)F | inactive |
| CC=CC(F)(F)C(F)(F)C(F)(F)F | inactive |
| CCOC(F)(F)C(F)(F)C(F)(F)C(F)(F)F | inactive |

Test: CCTE_Padilla_ZF_Score.General: CCTE's 144 Hour Post-fertilization zebrafish Assay Score for General Malformation, Padilla Lab (AID 2284411)
Method in brief: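 Malformation, death and hatching were scored at 6 dpf by two blinded observers under a stereo microscope. Embryos were dosed singly from 6-8 hpf in sealed plates of 10% Hanks' at 26C and rinsed on 5 dpf; DMSO baseline.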

| SMILES | outcome | AC50 |
| --- | --- | --- |
| CCCCCCCCCCc1ccccc1 | inactive |  |
| C#CC1(O)CC[C@H]2[C@@H]3CCC4=CCCC[C@@H]4[C@H]3CC[C@@]21C (some centres not stated) |  | 2.31 µM (active) |
| FC(F)=C(F)OC(F)(F)C(F)(F)C(F)(F)F | inactive |  |
| COCc1c(C(C)C)nc(C(C)C)c(/C=C/[C@@H](O)C[C@@H](O)CC(=O)O)c1-c1ccc(F)cc1 | inactive |  |
| CC=CC(F)(F)C(F)(F)C(F)(F)F | inactive |  |
| S=C(NC1CCCCC1)NC1CCCCC1 |  | 25.5 µM (active) |
| CCCCCCCCCCCCCCCC[N+](C)(C)CC | inactive |  |
| CCCCCCCCc1ccc(Nc2ccc(CCCCCCCC)cc2)cc1 | inactive |  |
| O=Nc1ccc(O)cc1 | inactive |  |
| CCCCC(CC)COC(=O)c1ccccc1O (configuration not stated) | inactive |  |
| c1ccc2c(c1)ccc1cc3c(ccc4ccccc43)cc12 | inactive |  |
| C=CCOCC(O)CCl (configuration not stated) | inactive |  |
| CCOC(F)(F)C(F)(F)C(F)(F)C(F)(F)F | inactive |  |
| CCCCC/C=C\C/C=C\CCCCCCCC(=O)OC | inactive |  |
